Measurements taken from PubChem BioAssay (Tox21).
Several values for one entry are separate records, joined by “and”; a condition that tells them apart may be missing. Equal entries are not always repeated. Results filed as inconclusive are left out. Where a call stands in place of a potency, no number is given. A structure can be active in one record and inactive in another. Activity calls are given as the source filed them. Unless noted, calls follow the shape of the dose curve; as a rule, active = well fitted curve in the direction sought with a large enough effect in the repeat runs; inconclusive = weak or mixed curves; inactive = no such curve, though single readings can be large; an effect the other way counts as inactive or inconclusive.

Key:
[1] = qHTS assay to identify small molecule antagonists of the retinoid acid receptor (RAR) signaling pathway - cell viability counter screen (AID 1159551); also: nearly all actives have a fitted effect of over 35% in size
In short: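 In this counter screen, the RARE-luciferase line C3RL4 was exposed for 6 h at 37 C and 5% CO2 to compounds with retinol at 1 uM final. Cellular ATP, read by luminescence, served as the viability measure.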

[2] = qHTS assay to identify small molecule antagonists of the retinoic acid receptor (RAR) signaling pathway (AID 1159552; also: nearly all actives have a fitted effect of over 50% in size)
In short: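 RARE-luc C3RL4 cells; cpds + 1 uM (final) retinol, 6 hr, 37 C/5% CO2; luciferase reagent, 30 min RT, luminescence readout. Inhibitors of retinol-driven signal scored.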

[3] = qHTS assay to identify small molecule agonists of the retinoic acid receptor (RAR) signaling pathway (AID 1159553); conditions: C3RL4 RARE luciferase reporter, agonist, 6 h; activation: at 73.3 µM (top of the series) unless noted
In short: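 In this cell-based screen, 1,000 C3RL4 cells per well were cultured overnight, dosed with test chemicals in DMSO for 6 hr, and assessed for RARE luciferase luminescence.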

[4] = qHTS assay to identify small molecule antagonists of the estrogen related receptor (ERR) signaling pathway from Tox21 library - cell viability counter screen (AID 1224834); also: nearly all actives have a fitted effect of over 30% in size; also: potency is read from the fitted curve at half-maximal effect
In short: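 Counter screen run in ERR cells (2,000 cells/well): cells pre-incubated 6 h, then treated with compounds for 17.5 h at 37 C. Fluorescence was read 30 min after CellTiter-Fluor addition.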

[5] = biological target: Luciferin 4-monooxygenase (Photinus pyralis) (UniProt P08659); experiment: qHTS assay to identify small molecule inhibitors of firefly luciferase (AID 1224835); also: nearly all actives have a fitted effect of over 25% in size
Luciferin 4-monooxygenase (Photinus pyralis), sequence (P08659 whole entry, looked up): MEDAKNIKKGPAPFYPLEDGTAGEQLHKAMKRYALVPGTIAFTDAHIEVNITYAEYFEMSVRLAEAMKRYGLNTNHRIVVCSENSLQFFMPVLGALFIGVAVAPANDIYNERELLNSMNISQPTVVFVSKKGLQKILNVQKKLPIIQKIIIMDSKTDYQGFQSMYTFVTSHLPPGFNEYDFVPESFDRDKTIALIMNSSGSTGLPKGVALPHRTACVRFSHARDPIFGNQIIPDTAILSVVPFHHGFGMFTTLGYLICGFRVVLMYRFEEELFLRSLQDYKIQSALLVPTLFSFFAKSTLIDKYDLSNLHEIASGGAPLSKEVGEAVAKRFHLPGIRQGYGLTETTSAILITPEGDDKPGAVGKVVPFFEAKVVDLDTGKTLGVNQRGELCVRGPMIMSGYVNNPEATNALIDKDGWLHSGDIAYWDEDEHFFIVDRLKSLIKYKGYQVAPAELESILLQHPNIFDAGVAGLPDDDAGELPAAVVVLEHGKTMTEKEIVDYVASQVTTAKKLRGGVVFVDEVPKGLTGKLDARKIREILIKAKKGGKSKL
In short: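 Biochemical qHTS: compounds run as interplate titrations against purified firefly enzyme, with D-luciferin and ATP each at its KM concentration. Light output recorded by CCD imaging.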

[6] = qHTS assay to identify small molecule agonists of the constitutive androstane receptor (CAR) signaling pathway - cell viability counter screen (AID 1224836); also: nearly all actives have a fitted effect of over 45% in size
In short: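 HepG2 cells stably carrying hCAR and a CYP2B6-2.2kb reporter were plated 4 h, then given compounds at 15 concentrations plus PK11195 (final 0.75 uM). After 23 h at 37 C, viability was read by CellTiter-Fluor fluorescence.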

[7] = qHTS assay to identify small molecule antagonists of the constitutive androstane receptor (CAR) signaling pathway - cell viability counter screen (AID 1224837); also: nearly all actives have a fitted effect of over 45% in size
In short: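 CITCO at 50 nM final was added alongside compounds (15 concentrations) to double-stable hCAR/CYP2B6-2.2kb HepG2 cells. Following 23 hr at 37 C, cell viability was quantified by CellTiter-Fluor fluorescence intensity.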

[8] = qHTS assay to identify small molecule antagonists of the estrogen related receptor signaling pathway with the pleiotropic PPARgamma coactivator (PGC) from Tox21 10K library - cell viability counter screen (AID 1224840; active = well fitted cell-killing curve with a large enough effect in the repeat runs, not every such curve was filed as active; also: nearly all actives have a fitted effect of over 40% in size)
In short: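 Readout: fluorescence intensity from CellTiter-Fluor after 30 min at 37 C/5% CO2. Preceded by 17.5 h treatment of PGC/ERR cells with DMSO-dissolved compounds, added 6 h post-seeding.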

[9] = qHTS assay to identify small molecule agonists of the hypoxia (HIF-1) signaling pathway - cell viability counter screen (AID 1224844; calls by dose curve; also: nearly all actives have a fitted effect of over 50% in size; also: potency is read from the fitted curve at half-maximal effect)
In short: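 In this counter screen, HRE-bla ME-180 cell viability after 17 hrs of compound exposure at 37C was read by CellTiter-Glo luminescence, multiplexed with the beta-lactamase reporter measurement.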

[10] = biological target: Nuclear receptor subfamily 1 group I member 3 (Homo sapiens) (UniProt Q14994); experiment: qHTS assay to identify small molecule antagonists of the constitutive androstane receptor (CAR) signaling pathway (AID 1224838); also: nearly all actives have a fitted effect of over 40% in size; also: potency is read from the fitted curve at half-maximal effect
Nuclear receptor subfamily 1 group I member 3 (Homo sapiens), sequence (Q14994 whole entry, looked up): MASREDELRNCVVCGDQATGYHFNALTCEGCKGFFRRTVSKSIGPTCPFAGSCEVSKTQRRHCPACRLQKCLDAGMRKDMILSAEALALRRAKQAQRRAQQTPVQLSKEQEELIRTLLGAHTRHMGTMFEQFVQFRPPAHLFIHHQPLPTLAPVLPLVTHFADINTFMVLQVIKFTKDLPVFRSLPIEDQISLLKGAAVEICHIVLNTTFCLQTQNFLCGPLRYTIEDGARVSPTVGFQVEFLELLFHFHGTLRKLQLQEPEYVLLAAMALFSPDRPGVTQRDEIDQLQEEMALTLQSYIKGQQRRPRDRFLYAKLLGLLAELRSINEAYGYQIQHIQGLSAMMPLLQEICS
In short: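 Inhibition of CITCO-driven (50 nM final) CYP2B6 reporter expression is measured in HepG2 cells stably carrying hCAR. Fifteen compound concentrations are applied for 24 h at 37 C, followed by luciferase luminescence.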

[11] = biological target: Nuclear receptor subfamily 1 group I member 3 (Homo sapiens) (UniProt Q14994); experiment: qHTS assay to identify small molecule agonists of the constitutive androstane receptor (CAR) signaling pathway (AID 1224839); also: nearly all actives have a fitted effect of over 15% in size
In short: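 HepG2 cells stably expressing hCAR and a CYP2B6-2.2kb luciferase reporter were treated with compounds at 15 concentrations plus 0.75 uM PK11195 (final) for 24 h at 37 C; luminescence was read after ONE-Glo addition.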

[12] = biological target: Thyrotropin receptor (Homo sapiens) (UniProt P16473); experiment: qHTS assay to identify small molecule agonists of the thyroid stimulating hormone receptor (TSHR) signaling pathway (AID 1224843; calls by dose curve; also: nearly all actives have a fitted effect of over 45% in size)
Thyrotropin receptor (Homo sapiens), sequence (P16473 whole entry, looked up): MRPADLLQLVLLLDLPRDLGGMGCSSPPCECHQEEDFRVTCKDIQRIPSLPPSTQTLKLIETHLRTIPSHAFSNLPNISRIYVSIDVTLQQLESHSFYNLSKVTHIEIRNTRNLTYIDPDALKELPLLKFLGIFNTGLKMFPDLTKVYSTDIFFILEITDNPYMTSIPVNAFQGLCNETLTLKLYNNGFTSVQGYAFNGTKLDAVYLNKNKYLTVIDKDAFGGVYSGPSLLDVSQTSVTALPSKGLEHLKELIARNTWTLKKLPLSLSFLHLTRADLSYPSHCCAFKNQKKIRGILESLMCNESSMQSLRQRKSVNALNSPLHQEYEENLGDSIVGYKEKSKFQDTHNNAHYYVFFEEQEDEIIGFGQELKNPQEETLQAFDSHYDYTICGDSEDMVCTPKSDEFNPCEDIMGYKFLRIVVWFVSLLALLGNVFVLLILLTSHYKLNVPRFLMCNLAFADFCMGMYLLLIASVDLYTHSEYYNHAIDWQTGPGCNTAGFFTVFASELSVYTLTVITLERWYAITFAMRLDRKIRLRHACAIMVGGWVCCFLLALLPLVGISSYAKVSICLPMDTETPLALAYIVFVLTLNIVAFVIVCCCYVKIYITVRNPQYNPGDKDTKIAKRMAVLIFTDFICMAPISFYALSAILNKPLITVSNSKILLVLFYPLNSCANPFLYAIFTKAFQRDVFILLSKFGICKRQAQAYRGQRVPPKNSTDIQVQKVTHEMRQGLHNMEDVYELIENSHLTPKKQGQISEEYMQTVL
In short: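 Agonist-mode screen: TSHR HEK293 cells received test chemicals for half an hour at room temperature, then HTRF cAMP detection reagents for one hour prior to fluorescence measurement. Each chemical ran as a 15-concentration series, triplicated.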

[13] = qHTS assay to identify small molecule antagonists of the estrogen related receptor (ERR) signaling pathway - cell viability counter screen (AID 1224818)
In short: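 Viability of ERR cells, CellTiter-Fluor fluorescence; 17.5 h compound exposure at 37 C, DMSO vehicle; 30 min reagent incubation at 37 C/5% CO2.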

[14] = qHTS assay to identify small molecule antagonists of the estrogen related receptor signaling pathway with the pleiotropic PPARgamma coactivator (PGC) cell viability counter screen (AID 1224822)
In short: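 17.5 h compound treatment of PGC/ERR cells at 37 C; readout CellTiter-Fluor fluorescence; run alongside the PGC/ERR antagonist screen to flag cytotoxic compounds.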

[15] = qHTS assay to identify small molecule antagonists of the estrogen related receptor signaling pathway with the pleiotropic PPARgamma coactivator (PGC) from Tox21 10K library (AID 1224841; call rule not given here; also: actives are mostly falling curves and most rising ones were filed inactive; nearly all actives have a fitted effect of over 50% in size)
In short: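 One-Glo luminescence, measured after half an hour at room temperature, quantified reporter output of PGC/ERR cells. These had been plated at 2,000 per well, incubated 6 h, dosed with compounds in DMSO, then kept 18 h at 37 C.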

[16] = qHTS assay to identify small molecule agonists of the estrogen related receptor signaling pathway with the pleiotropic PPARgamma coactivator (PGC) from Tox21 10K library (AID 1224842); also: nearly all actives have a fitted effect of over 15% in size
In short: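 PGC/ERR reporter cell line, 2,000 cells per well, incubated 6 h at 37 C before 23 nL compound in DMSO was added. After 18 h at 37 C, One-Glo luminescence read following 30 min at room temperature.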

| Compound | Potency [1] | Potency [2] | Potency [3] | Potency [4] | Potency [5] | Potency [6] | Potency [7] | Potency [8] | Potency [9] | Potency [10] | Potency [11] | Potency [12] | outcome [13] | Potency [14] | Potency [15] | Potency [16] |
| --- | --- | --- | --- | --- | --- | --- | --- | --- | --- | --- | --- | --- | --- | --- | --- | --- |
| COC(=O)CCCCC(=O)OC | inactive | inactive | inactive | inactive | inactive | inactive | inactive | inactive | inactive | – | – | – | – | – | – | – |
| CCCOC(=O)NCCCN(C)C | inactive | inactive | – | inactive | inactive | inactive | inactive | inactive | inactive | inactive | inactive | inactive | – | – | – | – |
| CN1Cc2c(N)cccc2C(c2ccccc2)C1 (stereo unspecified) | inactive | inactive | – | inactive | – | inactive | inactive | inactive | inactive | inactive | inactive | inactive | inactive | inactive | – | – |
| COCN(COC)c1nc(N(COC)COC)nc(N(COC)COC)n1 | inactive | inactive | – | inactive | inactive | inactive | inactive | inactive | inactive | inactive | inactive | inactive | – | – | inactive | inactive |
| Cc1ccc([N+](=O)[O-])cc1N | inactive | inactive | – | inactive | inactive | inactive | inactive | inactive | inactive | inactive | inactive | inactive | – | – | – | – |
| COc1ccccc1[N+](=O)[O-] | inactive | inactive | – | inactive | inactive | inactive | inactive | inactive | inactive | inactive | inactive | – | – | – | inactive | inactive |
| OB(O)O | inactive | inactive | – | inactive | inactive | inactive | inactive | inactive | inactive | inactive | inactive | – | – | – | inactive | inactive |
| Cc1ccc(C(C)C)cc1 | inactive | inactive | – | inactive | – | inactive | inactive | inactive | inactive | inactive | inactive | inactive | – | – | – | – |
| NC(=O)c1ncn([C@@H]2O[C@H](CO)[C@@H](O)[C@H]2O)n1 | inactive | – | – | inactive | inactive | inactive | inactive | inactive | 18.3 µM (active) | 7.23 µM (active) | inactive | – | inactive | inactive | – | – |
| COc1ccc(N)c(OC)c1 | inactive | – | – | inactive and 54.5 µM (active) | inactive | inactive | inactive | inactive | inactive | inactive | inactive | – | – | – | – | – |
| CC1(C)C(=O)N(Cl)C(=O)N1Cl | inactive | – | – | inactive | inactive | inactive | inactive | inactive | inactive | – | – | inactive | – | – | – | – |
| CC(C)(C)NC[C@H](O)COc1nsnc1N1CCOCC1 | inactive | – | – | inactive | – | inactive | inactive | inactive | inactive | inactive | inactive | – | – | – | – | – |
